Compound activity as filed in PubChem.
A selection: hits, their analogues and other compounds. The true share with any hit is near 1.5%.
RECQ1 inh-1 = RECQ1 (human) helicase inhibition; RECQ1 DNA unwinding, red fluorescence kinetic read; Potency, µM (top dose mostly 57.3 µM), without a hit: top-dose activity, negative = inhibition, actives largely listed as inhibitors; 0.54% of 240,000 active; AID 2549;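 note: potency is the fitted concentration of half-maximal effect; plate controls were vehicle for no effect and no enzyme for full effect; nearly all actives have a fitted effect of over 30% in size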
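50 nM RECQ1T1 preincubated 15 min with compound in Tris pH 8.0 buffer with MgCl2, DTT, Tween-20 and 2.5 ug/ml poly(dI-dC); started with 200 nM TAMRA/BHQ-2 forked duplex and 2 mM ATP. Unwinding read as fluorescence (525/598 nm), two reads 2 h apart.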
APEX1 inh = inhibitors of human APE1 endonuclease; P27695; recombinant APE1, TAMRA/BHQ-2 abasic DNA cleavage fluorescence; Potency, µM (titrated, usually from 65.8 µM), inactives show at the top dose activity change, negative = inhibition, most hits filed as inhibitors; 0.35% of 350,000 active; AID 2517;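 note: potency is the fitted concentration of half-maximal effect; plate controls were vehicle for no effect and reference inhibitor for full effect; nearly all actives have a fitted effect of over 55% in size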
Target sequence (P27695 whole entry, looked up): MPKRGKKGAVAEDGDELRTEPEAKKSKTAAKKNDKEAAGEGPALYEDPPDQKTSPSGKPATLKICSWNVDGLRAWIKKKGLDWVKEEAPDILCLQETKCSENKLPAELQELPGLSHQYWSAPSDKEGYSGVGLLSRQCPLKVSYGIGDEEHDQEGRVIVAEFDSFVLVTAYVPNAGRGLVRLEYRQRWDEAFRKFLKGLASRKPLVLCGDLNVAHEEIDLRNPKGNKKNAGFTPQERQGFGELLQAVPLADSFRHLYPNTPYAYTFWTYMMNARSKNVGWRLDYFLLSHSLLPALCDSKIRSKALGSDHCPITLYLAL
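APE1 at 0.75 nM preincubated 15 min at room temperature with compound. Reaction then started with 50 nM double-stranded THF-abasic substrate labelled with TAMRA/BHQ-2, and 525/598 nm fluorescence read kinetically. Activity taken as third-minus-first read difference, normalized to DMSO and NSC13755 controls.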
BLM inh = Bloom syndrome helicase (human) inhibition. recombinant BLM DNA unwinding, fluorescence dequenching. AID 2528. 0.2% of 350,000 active. Potency, µM (top dose mostly 56.1 µM), for inactives: top-dose activity change, negative = inhibition, actives largely listed as inhibitors. P54132;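 note: potency is the fitted concentration of half-maximal effect; plate controls were vehicle for no effect and no enzyme for full effect; nearly all actives have a fitted effect of over 35% in size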
PI5P4K alpha inh = inhibitors of human PI5P4K alpha. 1.2% of 330,000 active. PI5P4Kalpha enzyme, ADP-Glo luminescence, 60 min; stronger effect = lower value. P48426. max response, %; active = max response of -50% or lower; inconclusive = between -30% and -50%; inactive = -30% or higher; note: value at the top dose of about 77 µM
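Quantitative HTS of the MLSMR library against PI5P4Kalpha with substrate. ATP added last at 5 microM final; room temperature, 60 minutes. Remaining ATP depleted, ADP converted and read as luminescence.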
WRN helicase inh = blocks human WRN helicase. Q14191. WRN helicase unwinding, fluorescent forked duplex, kinetic. Potency, µM (highest dose often 114 µM), without a hit: top-dose activity change, negative = inhibition, most hits filed as inhibitors. 0.46% of 360,000 active; note: potency is the fitted concentration of half-maximal effect; nearly all actives have a fitted effect of over 55% in size
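WRN at 20 nM final was preincubated with compound for 15 min at room temperature; reaction started with 100 nM forked duplex oligonucleotide carrying fluorophore and quencher plus 2 mM ATP (final). Unwinding followed kinetically by red fluorescence (ex 525/em 598 nm).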
FEN1 inh = blocks human flap endonuclease 1; P39748; Recombinant FEN1 flap cleavage, fluorescence, 15 min; Potency, µM (titrated, usually from 114 µM), for the others: at the highest dose activity change, negative = inhibition, actives largely listed as inhibitors; 0.35% of 390,000 active; note: potency is the fitted concentration of half-maximal effect; nearly all actives have a fitted effect of over 65% in size
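FEN1 at 10 nM preincubated with compounds 15 min at room temperature, then flap DNA substrate added at 50 nM final. Signal read at 0 and 15 min; concentration-response fitted with four-parameter Hill equation.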
RECQ1 conf = confirmation of human RECQ1 helicase inhibitors; shares compounds with RECQ1 inh-1; RECQ1 helicase DNA unwinding, fluorescence; Potency, µM (doses to about 229 µM), for inactives: top-dose activity change, negative = inhibition, actives largely listed as inhibitors; 28% of 610 active; AID 2708; note: potency is the fitted concentration of half-maximal effect; nearly all actives have a fitted effect of over 45% in size
RECQ1 ADP FP = counter-screen for RECQ1 inhibitors: ADP displacement; shares compounds with RECQ1 inh-1; ADP fluorescence polarization displacement counterscreen; Potency, µM (doses to about 228 µM), for inactives: at the top dose activity change, negative = inhibition, most hits filed as inhibitors; 27% of 530 active; AID 2711; note: potency is the fitted concentration of half-maximal effect; nearly all actives have a fitted effect of over 45% in size
RECQ1 inh-2 = blocks human RECQ1 DNA unwinding. 15% of 1,100 active. recombinant RECQ1 DNA unwinding, red fluorescence. Potency, µM (highest dose often 119 µM), for inactives: top-dose activity, negative = inhibition, most hits filed as inhibitors. AID 504841. shares compounds with RECQ1 inh-1; note: potency is the fitted concentration of half-maximal effect; nearly all actives have a fitted effect of over 50% in size
Numbers without * were called inactive; i = inactive; ? = inconclusive; nt = not tested or not shown; ! = a repeat was not active; [ ] = dose if it differs, or a comment. Unless noted, calls come from the whole dose curve; as a rule, active = well fitted curve in the direction sought with a large enough effect; inconclusive = small, poorly fitted or top-dose-only effect, or another doubt; inactive = no such curve, though single readings can be large; an effect the other way counts as inactive or inconclusive. Unless noted, % is set by controls: 0 for no effect and ±100 for the full control effect.

SMILES	RECQ1 inh-1	APEX1 inh	BLM inh	PI5P4K alpha inh	WRN helicase inh	FEN1 inh	RECQ1 inh-2	others
CCCCNC(=O)c1onc(CSc2cccc3ccccc23)c1C(=O)O	6%	1%	-3%	?	-1%	11%	nt	RECQ1 conf=?;RECQ1 ADP FP=-4%
O=[N+]([O-])c1cc(F)c2cccnc2c1O	?	-5%	?	-8	7%	?	20%
O=c1nc(/C=C/c2ccc(-c3ccc(F)cc3)o2)cc(C(F)(F)F)[nH]1	23%	-3%	-4%	nt	nt	nt	nt
CCOc1ccc2nc(SCC(=O)N3c4ccccc4Sc4ccccc43)sc2c1	-1%	16%	0%	-3	-19%[57.1 µM]	-14%	nt	RECQ1 conf=-7%;RECQ1 ADP FP=15%
COc1ccc(-n2c(SCC(=O)Nc3nccs3)nnc2-c2ccoc2C)cc1	-14%	-2%	-6%	0	-5%	1%	nt	RECQ1 conf=7%;RECQ1 ADP FP=-12%
O=C(CCCn1c(SCC(=O)c2ccc(O)c(O)c2)nc2ccccc2c1=O)NCC1CCCO1 (configuration not stated)	14µM*	28µM*	-15%	nt	22µM*	-22%	11µM*	RECQ1 conf=71µM*;RECQ1 ADP FP=-1%[91.9 µM]
CCOC(=O)c1sc(-c2ccc(Br)cc2)cc1N	32µM*	25%	-14%	nt	1%	-5%	-18%
CCOc1cc(/C=C2/C(=O)ON=C2C)ccc1OCc1ccccc1	4%	7%	-9%	-1	?	10%	nt
CCCCN(CC)C(=O)c1nn(C)c2c1CSc1ccccc1-2	nt	nt	-8%	nt	nt	-6%	nt
CCn1c(CSc2nnc3ccccn23)nc2cc(C(=O)O)ccc21	10µM*	-7%	-7%	-8	37%[57.1 µM]	50µM*	56µM*	RECQ1 conf=45µM*;RECQ1 ADP FP=2µM*
O=C(Cl)COCc1ccccc1	17%	10%	0%	nt	nt	nt	nt
COc1ccccc1-c1nnc2n1N=C(c1ccc(O)c(O)c1)CS2	32µM*	?	-15%	?	22µM*	-6%	?
CCN(CC(=O)N1CCC(C(N)=O)CC1)S(=O)(=O)c1ccc(Cl)cc1	nt	68%	-2%	6	-30%	3%	nt
O=C1C=CC2=C3c4cc(O)c(O)cc4C[C@]3(O)COC2=C1	11µM*	10µM*	-11%	nt	nt	nt	nt	RECQ1 conf=112µM*;RECQ1 ADP FP=6.3µM*
CCc1ccc(N(CC)C(=O)c2ccc3c(=O)n4c(nc3c2)CCCCC4)cc1	nt	nt	-2%	nt	nt	-16%	nt
CCc1ccc(OCC(=O)NC2CC(C)(C)NC(C)(C)C2)cc1	?	-6%	-3%	-1	5%	-11%	13%
CCCOC(=O)N1CCN(/[N+]([O-])=N/Oc2ccc([N+](=O)[O-])cc2[N+](=O)[O-])CC1	i	-3%	6%	nt	nt	-13%	nt
O=c1oc2ccccc2c2oc3cc(O)c(O)cc3c12	25µM*	?	10µM*!	-64*	45µM*	45µM*	35µM*
CCn1c(CSc2nnc(-c3ccncc3)n2CCOC)nc2cc(C(=O)O)ccc21	22µM*	-8%	-10%	-4	?	?	-178%	RECQ1 conf=56µM*;RECQ1 ADP FP=4.5µM*
CCNc1ncc2nc(-c3ccc(F)cc3)c(=O)n(CCc3ccccc3)c2n1	28µM*	0%	-12%	nt	nt	nt	79µM*
